The text below walks through data of PubChem BioAssay (Tox21).

Inconclusive results are not listed. Activity calls are given as the source filed them. The call rests on the fitted dose curve.
On the % scale 0 is the no-effect control and ±100 the full control effect.

Sequence of Beta-2 adrenergic receptor (Homo sapiens) (P07550 whole entry, looked up): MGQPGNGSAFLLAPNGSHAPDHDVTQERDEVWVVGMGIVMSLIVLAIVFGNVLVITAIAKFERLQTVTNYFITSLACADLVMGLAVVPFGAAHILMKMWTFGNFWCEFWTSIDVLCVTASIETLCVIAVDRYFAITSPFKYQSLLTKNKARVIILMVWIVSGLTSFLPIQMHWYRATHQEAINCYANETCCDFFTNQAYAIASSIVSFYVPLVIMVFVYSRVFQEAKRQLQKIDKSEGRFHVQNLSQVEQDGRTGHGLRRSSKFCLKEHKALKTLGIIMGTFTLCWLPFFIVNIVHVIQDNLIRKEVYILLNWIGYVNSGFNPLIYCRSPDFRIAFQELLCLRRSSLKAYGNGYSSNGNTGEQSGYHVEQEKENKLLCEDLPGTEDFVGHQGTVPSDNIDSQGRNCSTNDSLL

This experiment addresses Beta-2 adrenergic receptor (Homo sapiens) (UniProt P07550). Put plainly: Adrenergic beta2 receptor (ADRB2) small molecule agonists, cell-based qHTS assay (AID 1963593). Particulars: CHO-ADRB2 cells, cAMP HTRF, 30 min; series mostly up to 92.4 µM; activation: at the top concentration. From the text:
National Center for Advancing Translational Sciences [NCATS]
Division of Preclinical Innovation [DPI]
U.S. Environmental Protection Agency [EPA]
National Institutes of Environmental Health Sciences [NIEHS]
National Toxicology Program [NTP]
U.S. Food and Drug Administration [FDA]
Beta adrenergic receptors (Beta-ARs) belong to the G-protein coupled receptor (GPCR) superfamily, includes three subtypes - beta1, beta2, and beta3. Beta1-AR is the predominant receptor subtype expressed in the heart, and beta2-AR is expressed in the kidney, lung, blood vessel and in the heart, and beta3 is found in the adipocytes. Beta1 and 2 ARs couple to Gs protein and elevate cyclic adenosine mono phosphate (cAMP), which activates protein kinase A and leads to the downstream signaling responsible for the physiological actions. Beta-AR agonists or antagonists are the most prescribed therapeutic agents for heart failure and asthma, and these were one of the first target receptors for the rational drug design. Tox21 10K compound library was screened using the cAMP-Gs dynamic assay (Cisbio Bioassays, Shelton, CT) to identify agonists/antagonists of the Gs-coupled human adrenergic, beta2 receptor (ADRB2) in the CHO-ADRB2 cell line (Codex BioSolutions, Inc. Gaithersburg, MD), which stably over-expresses ADRB2. The principle of cAMP-Gs dynamic assay is based on HTRF technology, which facilitates the fluorescence resonance energy transfer (FRET) between donor Europium cryptate and acceptor d2-labeled cAMP. The cAMP generated within cells competes with the red acceptor, d2-labled cAMP, for binding to the monoclonal anti-cAMP-cryptate (Europium donor). An increase in intracellular cAMP leads to the disruption of FRET signal, and the signal is inversely proportional to the cAMP concentration. Isoproterenol HCl (Sigma-Aldrich, St. Louis, MO) was used as a positive control in the screening.
Tox21 Assay Protocol Summary:
CHO-ADRB2 cells were dispensed at 1,000/well in 4uL assay medium into white/solid 1536-well plates (Greiner Bio-One North America Inc., Monroe, NC) using a Multidrop Combi dispenser (ThermoFisher Scientific, Waltham, MA). The assay plates were incubated at 37C and 5% CO2 for an overnight (18-20hr). Then positive control and test compounds dissolved in DMSO were transferred to the assay plates at 23nL using a Pintool station (Wako, San Diego, CA). Following the compound and positive control transfer, 1uL stimulation mix containing 100uM IBMX and 25uM Ro-20-1724 was added to each well of the assay plates using BioRAPTR Flying Reagent Dispenser (FRD, Beckman Coulter, Brea, CA). The assay plates were incubated at room temperature for 0.5hr. Then 2.5ul each d2-labled cAMP and anti-cAMP-cryptate solutions were added separately to each well of the assay plates using an FRD and the assay plates were incubated at room temperature for 1hr.
For the compound `Cc1cc(Cl)ccc1N`, the Potency result was “inactive”.

Take `Clc1cccc(Cl)c1Cl`: the Potency entry is “inactive”.

`Clc1ccccc1Cl`: the “activation” value was 10.8% (inactive).

Consider `N#CC(Br)Br`, for which the “activation” value is 11.7% (inactive).

`CC1(C)[C@H](C(=O)O[C@H](C#N)c2cccc(Oc3ccccc3)c2)[C@@H]1/C=C(\Cl)C(F)(F)F`: the “activation” value was 11% (inactive).

`O=C([O-])c1ccccn1.O=C([O-])c1ccccn1.O=C([O-])c1ccccn1.[Cr+3]`: the “activation” value was 6.73% (inactive).

For the compound `COCC(=O)N(c1c(C)cccc1C)N1CCOC1=O`, the “activation” value is 9.22% (inactive).

With `N[C@@H](Cc1ccc(N(CCCl)CCCl)cc1)C(=O)O`, the “activation” value was -0.995% [at 42.5 µM] (inactive).

In the case of `C=C(C)[C@@H]1CC=C(C=O)CC1`, the “activation” value is -6.16% (inactive).

As to `O=c1ccc(=O)[nH][nH]1`, the “activation” value is 3.66% (inactive).

With `C=CCSSCC=C`, the “activation” value was 0.0435% (inactive).

Consider `COC(=O)NS(=O)(=O)c1ccc(N)cc1`, for which the “activation” value was 2.58% (inactive).

With `O=NN(c1ccccc1)c1ccccc1`, the Potency result is “inactive”.

With `c1nc[nH]n1`, the Potency entry was “inactive”.

For the compound `C=CCN(CC=C)C(=O)C(Cl)Cl`, the Potency entry was “inactive”.

For `C=CC#N`, the Potency entry is “inactive”.

Regarding `NCCc1ccc(O)cc1`, the “activation” value is -25.9% (inactive).

As for `ClC(Cl)=C(Cl)C(Cl)=C(Cl)Cl`, the “activation” value was -0.4% (inactive).

As to `CC[N+](=O)[O-]`, the “activation” value was 25.6% (inactive).

`Nc1ccc(-c2ccc(N)c(Cl)c2)cc1Cl`: the Potency entry is “inactive”.

Consider `C[C@]12CC[C@H](O)CC1=CC[C@@H]1[C@@H]2CC[C@]2(C)C(=O)CC[C@@H]12`, for which the “activation” value is -26.6% [at 42.5 µM] (inactive).

As to `NNC(N)=S`, the “activation” value was 6.73% (inactive).

As to `C#C[C@]1(O)CC[C@H]2[C@@H]3CCC4=CC(=O)CC[C@]4(C)[C@H]3CC[C@@]21C`, the Potency result is “inactive”.

Consider `CCC(=O)OC1(c2ccccc2)CCN(C)CC1`, for which the “activation” value is 18.9% (inactive).

`Clc1ccc(C(Cl)(Cl)Cl)c(Cl)c1`: the “activation” value is 2.81% (inactive).

With `Cc1ccc([N+](=O)[O-])cc1`, the Potency result was “inactive”.

In the case of `Clc1ccc(C(Cl)(Cl)Cl)cn1`, the “activation” value was 0.27% (inactive).

`c1ccc2sc(SNC3CCCCC3)nc2c1`: the “activation” value is -24.8% (inactive).

As to `c1ccc2c(c1)oc1ccccc12`, the “activation” value is -20.2% (inactive).

For `[O-][Cl+2]([O-])O`, the Potency entry is “inactive”.

`ClCc1ccccn1`: the Potency result is “inactive”.

Take `O=P1(NCCCl)OCCCN1CCCl` (stereo not given): the Potency result is “inactive”.

On to `O=C(O)C1C(C(=O)O)C2(Cl)C(Cl)=C(Cl)C1(Cl)C2(Cl)Cl` (stereo not given), for which the “activation” value was 24% (inactive).

For the compound `CCCCC(CC)COC(=O)Cl` (stereo not given), the Potency entry was “inactive”.

For `CN(C)CCO`, the “activation” value was -16.3% (inactive).

`COc1ccc(N)cc1`: the Potency entry was “inactive”.

On to `CC1COC2(c3ccccc3Cl)c3cc(Cl)ccc3NC(=O)CN12` (stereo not given), for which the “activation” value is 21.4% [at 42.5 µM] (inactive).

For `Nc1ccccc1C(=O)O`, the “activation” value was 1.89% [at 42.5 µM] (inactive).

As for `N#CCCCCC#N`, the “activation” value is -1.73% (inactive).

Take `COP(=S)(OC)Oc1ccc(S(=O)(=O)N(C)C)cc1`: the “activation” value is -7.41% [at 42.5 µM] (inactive).
